Sampled rows, rich in hits. Any-hit rate of the full collection: about 4.7%.
TRHR enhancer = TRH receptor (human) allosteric enhancement; P34981; TRHR cells, fluo-8 calcium fluorescence, EC20 TRH enhancement; enhancement, % at 2 µM; 0.66% of 360,000 active; AID 493056; in the data active = enhancement above about 30%
Target sequence (P34981 whole entry, looked up): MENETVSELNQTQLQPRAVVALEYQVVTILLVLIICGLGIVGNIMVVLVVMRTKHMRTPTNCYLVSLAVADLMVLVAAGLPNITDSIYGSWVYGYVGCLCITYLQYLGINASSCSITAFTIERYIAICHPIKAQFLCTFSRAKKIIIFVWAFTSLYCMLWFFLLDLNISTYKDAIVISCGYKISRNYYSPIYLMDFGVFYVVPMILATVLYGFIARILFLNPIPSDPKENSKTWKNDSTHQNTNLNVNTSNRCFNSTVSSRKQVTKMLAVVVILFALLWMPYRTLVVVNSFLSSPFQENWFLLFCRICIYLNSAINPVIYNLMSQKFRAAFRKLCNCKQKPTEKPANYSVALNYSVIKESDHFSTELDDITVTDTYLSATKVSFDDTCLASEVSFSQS
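TRHR-expressing cells loaded with fluo-8 calcium dye were read kinetically (ex 480/em 530) during compound addition, then stimulated with an EC20 of TRH (10 nM final). Enhancement of the Gq-mediated intracellular calcium response was scored.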
D1 antagonist = antagonists of human D1 dopamine receptor | P21728 | HEK293 TREx D1 cells, calcium flux, dopamine EC80; hits give low values | activity change, negative = inhibition, % at 10 µM | 3.2% of 360,000 active; in the data active = activity change below about -30%
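HEK293 T-REx cells expressing inducible, force-coupled D1 receptor; no-wash Ca dye, 30–90 min RT. Cmpd → 180 s read at 1 Hz → EC80 DA → 180 s read.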
D1 PAM = enhances dopamine response at the human D1 receptor | 0.036% of 360,000 active | HEK293 TREx D1 cells, calcium flux, dopamine EC20 potentiation | P21728 | potentiation, % at 10 µM | AID 504651; in the data active = potentiation above about 30%
TRHR agonist = activates the human TRH receptor; TRHR cells, calcium flux fluo-8, FDSS agonist mode; 0.18% of 360,000 active; P34981; activation, % at 2 µM
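Read-out: compound-evoked intracellular calcium rise in TRHR cells, fluo-8 dye, kinetic FDSS fluorescence at 1 s/cycle following a 10-cycle baseline. Cells cultured overnight before dye loading (30 min–1.5 h, RT).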
D1 ag = human D1 receptor agonism | P21728 | HEK293 T-REx D1 cells, calcium flux, agonist mode | activation, % at 2 µM | 1% of 360,000 active | AID 504660
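Agonism was scored from calcium flux recorded over 180 s (1 read/s) after pintool compound addition, following a 10-cycle baseline. Cells were inducible force-coupled HEK293 TREx D1, plated overnight at 30 C and loaded with no-wash calcium dye.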
Each line names hits and unclear results; the compound was inactive in the other large screens. Rule as the data show it, unless noted: active = activation above about 30%; inactive = the rest.

CCOc1ccccc1NC(=O)C1CCCN1S(=O)(=O)c1ccc2nc(-c3ccccc3)[nH]c2c1 (stereo not given)	none
CCc1cccc(C)c1NC(=O)CCCn1c(C)c2cnn(-c3ccccc3)c(=O)c2c1C	none
O=C(c1cccc(OC2CCN(Cc3ccc(F)cc3Cl)CC2)c1)N1CCCC1	D1 antagonist -33
CC1(C)Oc2ccc3ccc(=O)oc3c2/C(=C/NNC(N)=S)C1=O	none
Cc1c(C(=O)NCc2ccccn2)oc2ccc(Br)cc12	none
CCOC(=O)c1c(NC(=O)CSc2cn(CCNC(=O)c3ccccc3F)c3ccccc23)sc2c1CCCC2	none
CC(=O)N1N=C(c2ccc(C)cc2)OC1c1ccc(Br)cc1 (stereo not given)	D1 antagonist -30
Cc1ccc(Cl)cc1N1CCN(CCCNC(=O)C2COc3ccccc3C2)CC1 (stereo not given)	D1 antagonist -37, D1 ag 41
Cc1cccc(NC(=O)c2ccccc2SCc2ccc(F)cc2)n1	D1 antagonist -34
COc1ccc(C2=NNC(c3cccs3)=Nc3ccc(OC)cc32)cc1	D1 antagonist -38.6
Cc1cc(C)n(C(=O)CCCC(=O)n2nc(C)cc2C)n1	D1 antagonist -32
CCn1c2ccccc2c2cc(NC(=O)c3cc(C)on3)ccc21	D1 antagonist -45
CC(C)c1ccc2[nH]c(O)c(N=NC(=S)NCCc3ccccc3)c2c1	none
O=C(CSCc1ccccc1F)NCc1ccc(F)cc1	D1 antagonist -35
Cc1ccc(-n2nc(C)c(C(=O)NCCCN3CCN(c4cccc(Cl)c4)CC3)c2-n2cccc2)cc1	none
CC(C)(CC(=O)O)CC(=O)Nc1ccc(Cl)c(Cl)c1	D1 antagonist -58
C=CCn1c(=O)/c(=C/c2ccc(C)o2)s/c1=C(/C#N)C(=O)c1ccccc1	D1 ag 58.2
COc1ccc(NC(=O)Cn2cc(C(=O)c3ccco3)c3ccccc32)cc1	D1 antagonist -87
COc1ccc(C[C@H]2CN3C(=NC[C@@H]3C(C)C)N2CCNC(=O)c2ccc(C)c(Br)c2)cc1	D1 ag 30
CCCCCn1c(C(C)NC(=O)CCC)nc2ccccc21 (stereo not given)	D1 antagonist -30
Cc1nc2ccccn2c(=O)c1CCN1CCC(C(=O)c2ccc(F)cc2)CC1	D1 antagonist -34
COc1ccc(NC(=O)Cn2cnc3ccc(S(=O)(=O)N4CCC(C)CC4)cc3c2=O)cc1OC	none
Cc1ccccc1CNS(=O)(=O)c1c(C(=O)N2CCCC2)c(C)n(C)c1C	TRHR enhancer 35
CCCCNC(=S)Nc1ccc(SC(F)F)cc1	D1 antagonist -42
CCSc1nnc(NC(=O)Cc2ccc(OC)cc2)s1	D1 antagonist -47
CCOC(=O)c1cnc2c(Cl)c(Cl)ccc2c1Nc1ccc(N(C)C)cc1	none
COC(=O)/C=C(\C)NC(=O)c1ccc(F)cc1	TRHR enhancer 34
CCCCCSc1ncnc2c1sc1nc(N3CCOCC3)c3c(c12)CCCC3	none
COc1cc(C)c(CN2CCC(n3nccc3NC(=O)C3CC3)CC2)cc1C	none
O=C(COc1ccccc1Cl)Nc1ccc(N2CCN(C(=O)c3ccccc3)CC2)cc1	D1 antagonist -52
O=C(O)c1cccc(-n2c(/C=C/c3ccccc3)nc3ccccc3c2=O)c1	none
CN(CC(=O)Nc1ccc(F)cc1)C(=O)c1cccc(S(=O)(=O)N2CCN(c3ccc(F)cc3)CC2)c1	D1 antagonist -39.0
CSc1cc(C)c(OCC(=O)Nc2c(C)nn(C)c2C)c(C)c1	none
Brc1ccc(CNc2ccc3ncccc3c2)cc1	D1 antagonist -41
CC(C)CN(CC(C)C)S(=O)(=O)c1ccc(C(=O)Nc2sc3c(c2C(N)=O)CC(C)(C)NC3(C)C)cc1	none
CN1CCC(N(C)C(=S)Nc2ccc(F)cc2)CC1	none
CCOc1ccccc1CN1CCN(Cc2cc(=O)c3ccccc3[nH]2)CC1CCO (stereo not given)	D1 antagonist -36
O=C(NCCCN1CCN(CCCNC(=O)c2cccc([N+](=O)[O-])c2)CC1)c1cccc([N+](=O)[O-])c1	none
O=C(N/N=C\c1ccc(Cl)s1)c1ccc(Cn2cccn2)o1	none
CC1CCN(CCOCCSc2ccc(Cl)cc2)CC1	D1 antagonist -44
COc1cc(C2CC(=O)Oc3c(C(CCN4CCOCC4)c4ccc(N(C)C)cc4)c(OC)cc(OC)c32)cc(OC)c1OC (stereo not given)	none
O=C(Cc1ccccc1)Nc1nc(-c2cccs2)cs1	D1 antagonist -31
CCOc1ccc(NC(=O)N(Cc2c[nH]c3ccccc23)C2CCCCCC2)cc1	none
CCCCc1ccc(NC(=O)Cn2cnc3c2c(=O)n(C)c(=O)n3C)cc1	none
O=S(=O)(c1ccc(Br)cc1)N1CCN(Cc2ccco2)CC1	none
CCCCCC(=O)C(=O)c1ccc(O)cc1O	TRHR enhancer 33.7
COc1ccc(C(=O)O)cc1S(=O)(=O)Nc1ccccc1C(=O)NCc1ccc2c(c1)OCO2	none
O=C1CCCc2ccccc2N1Cc1ccccc1Cl	D1 antagonist -35
Cc1ccc(-c2onc(C)c2C)cc1S(=O)(=O)N1CCC(C)CC1	none
Cc1cc(Nc2cccc(C(F)(F)F)c2)nc2ccc(NC(=O)c3ccc(N(C)C)cc3)cc12	none
CCCOc1ccc(-c2c(C(=O)N/N=C/c3cccs3)nnn2-c2nonc2N)cc1	none
Cc1ccc(NC(=O)C(=O)NCc2ccco2)cc1	D1 antagonist -31
CCn1c(=O)cc(SCC(=O)NCc2cccnc2)c2ccccc21	D1 antagonist -39.5
COc1ccccc1N1CCN(C(=O)CSc2nc3ccccc3nc2N2CCCCC2)CC1	none
CCOC(=O)c1ccc(NC(=O)C(CC)Sc2nnc3c4ccccc4n(C)c3n2)cc1 (stereo not given)	none
CCN(C(=O)Cn1nc(Cc2ccncc2)c2ccccc2c1=O)c1ccc(OC)cc1	none
Cc1ccc(NS(=O)(=O)c2ccc(C(=O)N3CCN(S(=O)(=O)c4ccccc4)CC3)cc2)cc1	none
Cc1ccc(CNC(=O)c2cnc3c(-c4ccccc4)c(C)nn3c2C)o1	none
COc1cc(OC)cc(C(=O)Nc2ccc(N3CCOCC3)cc2N2CCOCC2)c1	D1 antagonist -52
CC(OC(=O)c1cccs1)C(=O)NCc1ccco1 (stereo not given)	none
Cc1cccc(NC(=O)c2ccc(OCc3c(C)noc3C)cc2)n1	none
CCOc1ccc(NC(=O)c2c(NC(=O)c3ccco3)sc3c2CCC(C(C)(C)C)C3)cc1 (stereo not given)	none

Source: PubChem BioAssay
